Laboratory results taken from PubChem BioAssay (EPA / NIEHS).
Values joined by “and” are separate entries in the source; they are usually repeats but may differ in a detail not shown here. Equal values may be shown once. More than one record can exist for a structure, and the calls need not agree. Active and inactive are the calls of the source. The calls were made as follows: active = hit-call score of the fitted dose curve at least 0.9, where 1 is the maximum; inactive = score below 0.9.

How the values were obtained:
[1] = read-out: E-selectin (Homo sapiens) (UniProt P16581); test: BSK_SAg_Eselectin: BioMAP Diversity Plus: SAg Assay for Eselectin Biomarker Activity (AID 2283091); details: primary human HUVEC with PBMC; actives raise or lower the signal
How it was run: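 HUVEC co-cultured with PBMC, compound dosed then read at 24 h; E-selectin measured by ELISA. Activity fitted bidirectionally against DMSO as negative control and baseline.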

[2] = read-out: Monokine induced gamma interferon (MIG), CXCL9 (gene 4283); test: BSK_SAg_MIG: BioMAP Diversity Plus: SAg Assay for Monokine induced gamma interferon (MIG) Biomarker Activity (AID 2283092); details: primary human HUVEC with PBMC; actives raise or lower the signal
How it was run: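 Values reflect bidirectional fitting of ELISA-measured MIG against DMSO vehicle, taken 24 h after dosing of a co-culture of human umbilical vein endothelial cells and peripheral blood mononuclear cells.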

[3] = BSK_SAg_PBMCCytotoxicity: PBMC Cytotoxicity Assessment in the BioMAP Diversity Plus: SAg Assay (AID 2283093); details: primary human HUVEC with PBMC;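 also: PBMC viability measured as Alamar Blue reduction fluorescence at 546/580 nm; fitted both ways against DMSO so a hit may be loss or gain of signal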;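 as to AC50: PBMC superantigen activated with SEB plus TSST-1 one hour after compound addition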
How it was run: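 Compound added to 75,000 PBMC/well for 1 h; SEB and TSST-1 then added at 20 ng/mL final each; 90 h incubation; Alamar Blue 6 h; read 546/580 nm ex/em. Activity fitted bidirectionally relative to DMSO baseline.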

[4] = read-out: Interleukin-8 (IL8), CXCL8 (gene 3576); test: BSK_SAg_IL8: BioMAP Diversity Plus: SAg Assay for Interleukin-8 (IL8) Biomarker Activity (AID 2283094); details: primary human HUVEC with PBMC; actives raise or lower the signal
How it was run: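 ELISA read-out of IL-8 in a primary human vascular co-culture (umbilical vein endothelium plus PBMC), taken 24 h after compound addition. Values derive from bidirectional fits against DMSO negative controls.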

[5] = BSK_SAg_Proliferation: Cell Proliferation Assessment in the BioMAP Diversity Plus: SAg Assay (AID 2283095); details: primary human HUVEC with PBMC;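 also: relative cell number as total protein by SRB absorbance in sub-confluent culture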
How it was run: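 Cells (endothelium plus PBMC, human primary) were dosed with chemical, cultured 96 h, fixed in 10% TCA and stained with 0.1% SRB. Absorbance at 560 nm gave relative protein, fitted bidirectionally relative to DMSO.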

[6] = BSK_SAg_SRB: Viability Assessment in the BioMAP Diversity Plus: SAg Assay (AID 2283096); details: primary human HUVEC with PBMC;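 also: cells read one day after compound addition; hits may be either gain or loss of signal compared with DMSO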
How it was run: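 Total protein by sulforhodamine B staining, 24 h after dosing, in HUVEC–PBMC co-culture; DMSO-referenced bidirectional fitting.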

Measured: AC50

Sequence of E-selectin (Homo sapiens) (P16581 whole entry, looked up): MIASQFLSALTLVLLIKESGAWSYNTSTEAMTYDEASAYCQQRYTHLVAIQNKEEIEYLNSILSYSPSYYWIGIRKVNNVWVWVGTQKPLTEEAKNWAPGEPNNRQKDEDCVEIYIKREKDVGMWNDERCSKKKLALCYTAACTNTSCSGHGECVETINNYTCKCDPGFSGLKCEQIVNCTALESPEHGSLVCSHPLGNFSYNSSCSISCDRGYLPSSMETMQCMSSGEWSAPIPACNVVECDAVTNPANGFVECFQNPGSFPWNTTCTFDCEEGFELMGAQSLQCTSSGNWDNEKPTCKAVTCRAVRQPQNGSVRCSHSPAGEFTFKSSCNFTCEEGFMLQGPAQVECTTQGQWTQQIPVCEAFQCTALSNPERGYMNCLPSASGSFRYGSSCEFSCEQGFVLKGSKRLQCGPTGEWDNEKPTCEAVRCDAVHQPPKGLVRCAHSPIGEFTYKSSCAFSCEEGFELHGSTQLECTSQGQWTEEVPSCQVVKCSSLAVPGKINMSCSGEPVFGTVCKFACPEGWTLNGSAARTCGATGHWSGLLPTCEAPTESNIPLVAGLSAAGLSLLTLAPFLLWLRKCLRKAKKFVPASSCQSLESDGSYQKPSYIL

CCCCCCCCCCCCCCCCCC[N+](C)(C)Cc1ccccc1
active: [1] 4.86 µM | [2] 3.19 µM | [3] 0.919 µM | [4] 10 µM | [5] 0.312 µM | [6] 2.67 µM

OCCN1CN(CCO)CN(CCO)C1
active: [1] 20 µM | [2] 33.1 µM | [3] 27 µM | [4] 13.1 µM | [5] 26 µM | [6] 33.4 µM

OCC(F)(F)C(F)(F)C(F)(F)C(F)(F)C(F)(F)C(F)(F)C(F)(F)C(F)(F)C(F)(F)C(F)(F)C(F)(F)F
active: [3] 115 nM and 64.1 nM | [5] 476 nM and 63.9 nM
inactive: all other assays above

CN(C)c1ccc(C(=C2C=CC(=[N+](C)C)C=C2)c2ccccc2)cc1
active: [1] 0.0082 µM | [2] 0.132 µM | [3] 0.481 µM | [4] 2.78 µM | [5] 0.0153 µM | [6] 0.0747 µM

CN(C)CCOC(c1ccccc1)c1ccccc1
inactive: all assays above

N=C(N)c1ccc(OCCCCCOc2ccc(C(=N)N)cc2)cc1
active: [4] 6.91 µM | [5] 13.6 µM
inactive: all other assays above

O=C(NCc1ncc(C(F)(F)F)cc1Cl)c1c(Cl)cccc1Cl
inactive: all assays above

CCCCC(CC)C(=O)O (stereo unspecified)
inactive: all assays above

CC1=NN(c2ccccc2)C(=O)C1
inactive: all assays above

COc1cccc(O)c1
inactive: all assays above

Cc1ccc(N=Nc2c(O)ccc3ccccc23)c(C)c1
active: [3] 4.15 µM | [5] 4.79 µM
inactive: all other assays above

CCCCC=O
inactive: all assays above

COc1cc(OC)nc(NC(=O)NS(=O)(=O)Nc2ccccc2C(=O)N(C)C)n1
inactive: all assays above

O=C(NO)c1ccccc1
inactive: all assays above

CCCCCCCCCCCC
active: [5] 36.6 µM
inactive: [1] | [2] | [3] | [4] | [5] | [6]

C=CC(C)(CCC=C(C)C)OC(C)=O (stereo unspecified)
inactive: all assays above

C[C@]12CC[C@@H]3c4ccc(O)cc4CC[C@H]3[C@@H]1C[C@@H](O)[C@@H]2O
inactive: all assays above

CCCCCCCCCCCCOS(=O)(=O)O
inactive: all assays above

CCCCCc1ccc(O)cc1
active: [1] 26.8 µM | [2] 36.7 µM | [3] 13.5 µM | [4] 30.6 µM | [5] 15.3 µM | [6] 25.9 µM

CCCCCCCCCCCCCCC
inactive: all assays above

O=C(CC(=O)C(F)(F)C(F)(F)C(F)(F)F)c1cccs1
active: [1] 30 µM and 43.1 µM | [2] 48.3 µM and 53.4 µM | [3] 44.8 µM and 43.6 µM | [4] 3.52 µM and 10.7 µM | [5] 13.5 µM and 13.3 µM | [6] 29.9 µM and 48.5 µM

Oc1cc2ccccc2cc1O
inactive: all assays above

Cc1cccc2c1ccc1ccccc12
inactive: all assays above

O=C(c1ccccc1)c1ccccc1
inactive: all assays above

O=S(=O)(O)C(F)(F)C(F)(F)C(F)(F)C(F)(F)C(F)(F)C(F)(F)C(F)(F)C(F)(F)C(F)(F)C(F)(F)F
active: [1] 7.15 µM | [6] 13.2 µM
inactive: [1] | [2] | [3] | [4] | [5] | [6]

O=C(O)C(F)(F)OC(F)(F)C(F)(F)OC(F)(F)C(F)(F)OC(F)(F)C(F)(F)C(F)(F)C(F)(F)F
active: [1] 45.4 µM and 49.9 µM | [2] 49.2 µM and 53.4 µM | [3] 44.5 µM and 45.8 µM | [4] 30 µM and 24.7 µM | [5] 49.6 µM and 47.7 µM | [6] 51.5 µM and 53.1 µM

O=C(O)CCC(F)(F)C(F)(F)C(F)(F)C(F)(F)C(F)(F)C(F)(F)F
inactive: all assays above

Oc1ccc(Cc2ccccc2O)cc1
inactive: all assays above
